Screening data (PubChem BioAssay)
Rows were chosen to be rich in hits. Some 9.5% of all compounds tested hit in one or more screens of this group.
NS1 inh – inhibitors of influenza NS1 protein function | Potency, µM (doses to about 46.1 µM) | 270,000 tested, 0.4% active; further: actives are rising curves; nearly all actives have a fitted effect of over 50% in size
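A cell-based growth assay was used: compounds that relieve NS1-induced slow growth of budding yeast raise OD600. Assay medium was yeast nitrogen base with ammonium sulphate and -URA supplement, pH 6.0, with 2% galactose.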
SARS PLP yeast – blocks SARS-CoV papain-like protease in a yeast assay; S. cerevisiae expressing SARS-CoV PLpro, growth rescue; Potency, µM (doses to about 32.9 µM), most hits filed as activators; 330,000 tested, 0.19% active; AID 485353; further: nearly all actives have a fitted effect of over 55% in size
RE007 growth inh – less growth of the S. pombe RE007 Vpr strain; Potency, µM (top dose mostly 92.2 µM), hits mostly inhibitors; S. pombe RE007 Vpr strain, BacTiter-Glo ATP luminescence, 24 h; 360,000 tested, 0.21% active; active means well fitted falling curve with a large enough effect; inconclusive means small, poorly fitted or top-dose-only effect; inactive means no such curve, though single readings can be large or run the other way; further: nearly all actives have a fitted effect of over 50% in size
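Fission yeast strain RE007, carrying one chromosomally integrated HIV-1 vpr copy, was seeded at OD 0.01 in PMG+AL medium with 23 nL pinned compound. After 24 h at 30 °C and 99% humidity, viability was read by BacTiter-Glo luminescence.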
Pf growth 48h – inhibits P. falciparum growth in the first generation, 48 h; P. falciparum luciferase growth in erythrocytes, 48 h; Potency, µM (highest dose often 28.7 µM), actives largely listed as inhibitors; 310,000 tested, 5.9% active; active means well fitted inhibition curve with a large enough effect; inconclusive means small, poorly fitted or top-dose-only effect, or another doubt; inactive means no such curve, though single readings can be large or run the other way
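Read-out is firefly luciferase luminescence from an integrated reporter in P. falciparum, so falling signal marks reduced parasite growth. Infected erythrocytes were at 2% hematocrit and 0.1% parasitemia (final) in Albumax-supplemented RPMI 1640.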
Pf growth 96h – P. falciparum growth inhibition at 96 hours; 320,000 tested, 6.9% active; Potency, µM (titrated, usually from 28.7 µM), actives largely listed as inhibitors; P. falciparum luciferase reporter growth, 96 h; AID 504834; active means well fitted inhibition curve with a large enough effect; inconclusive means small, poorly fitted or top-dose-only effect, or another doubt; inactive means no such curve, though single readings can be large or run the other way
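Compounds incubated with erythrocytes infected by luciferase-expressing P. falciparum (2% hematocrit, 0.05% parasitemia final) for 96 hours, 37 C in 5% CO2. Growth inhibition scored as decreased luciferase luminescence.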
Numbers stand for hits; 0 = inactive; ? = inconclusive; - = no result shown; [ ] = dose if it differs, or a comment. Unless noted, the call rests on the fitted dose curve.

SMILES	NS1 inh	SARS PLP yeast	RE007 growth inh	Pf growth 48h	Pf growth 96h
Cc1cc(NC(=O)CSc2nc(CCC3CCCC3)nc3ccccc23)no1	0	0	0	?	0
Cc1ccc(C2=NNC(C(O)C(O)C(O)C(O)CO)S2)cc1 (stereo unspecified)	0	0	0	-	0
CC(C)(C)c1cc(NC(=O)Nc2ccc(Br)cc2Cl)no1	0	0	0	0	13µM
O=C(O)c1cc(NS(=O)(=O)c2ccc(F)cc2)cc(NS(=O)(=O)c2ccc(F)cc2)c1	-	-	0	-	-
O=C1NC(=Nc2ccccc2)c2c1cccc2[N+](=O)[O-]	0	0	-	?	0
CC(Sc1nnnn1C)C(=O)Nc1ccccc1-c1ccccc1 (stereo unspecified)	0	0	0	0	0
CCOC(=O)c1c(C)[nH]c(C(=O)COC(=O)/C=C/c2ccc(OCC#N)c(OC)c2)c1C	-	0	0	0	0[5.75 µM]
CC(=O)c1c(C)[nH]c(C(=O)COc2ccc3ccc(=O)oc3c2)c1C	-	0	0	10µM	?
COC(=O)[C@@]1(Cc2ccccc2)[C@H]2c3cc(C(=O)N4CCCC4)n(Cc4ccsc4Br)c3C[C@H]2CN1C(=O)c1ccccc1	0	0	-	?	3.3µM
O=C(C1CCCN(S(=O)(=O)c2ccc(Br)cc2)C1)N1CCN(Cc2ccccc2)CC1 (stereo unspecified)	0	0	0	6.57µM	0
CCOc1ccccc1N(CC(=O)NCCSCc1ccco1)S(=O)(=O)c1ccccc1	0	0	0	8.3µM	0
COc1cccc(CNc2ncnc3cc(OC)c(OC)cc23)c1	0	0	0	?	?
O=C(N/N=C/c1cc(Br)ccc1O)C(=O)Nc1ccccc1OC(F)(F)C(F)F	0	0	0	?	2.9µM
COP(=O)(OC)OC(C(=O)c1ccccc1)c1ccccc1 (stereo unspecified)	-	-	0	-	-
CCC(=O)Nc1ccc(N2CCN(Cc3ccccc3F)CC2)cc1	0	0	0[3.69 µM]	?	9.3µM
CN(C)S(=O)(=O)c1cccc(NC(=O)CSc2cccc3cccnc23)c1	0	0	?	12µM	7.4µM
Nc1nc(NCCCN2CCOCC2)nc(Nc2ccccc2F)c1[N+](=O)[O-]	0	0	0	?	?
CCCCCCCNC(=O)C1(CC2CC(c3ccc(Cl)cc3)=NO2)CCN(C(=O)C2CCCC2)CC1 (stereo unspecified)	0	0	0	0	9.28µM
CCCc1cc(=O)oc2cc(C)cc(OC(C)C(=O)NCCCn3ccnc3)c12 (stereo unspecified)	0	0	0	4.15µM	2.62µM
NC(=O)c1ccc(NC(=O)CSc2nnc(C3CCCCC3)n2N)cc1	0	0	0	0	0
